Experimental data from PubChem BioAssay.
Results filed as inconclusive are left out. Active and inactive are the calls of the source.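 How the source made its calls, unless noted: active means viability increase at or above a cutoff of the median across tested compounds plus 3 SD (cut at about 8.5% in these data, passing the limit was not always enough); inconclusive means some gains above the cutoff, reason not given; inactive means the rest.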

Columns and labels:
[1] = reducers of endogenous Her2 protein level, primary screen, SKBR3 breast tumor cells, AlphaScreen, ATP viability (AID 461;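 active means Her2 level under about 52% in both replicate screens, with viability over 70% of control, limit read from the data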;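 on Her2 level: lower value means less Her2 protein in the cells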;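 on viability: percent of carrier control wells set as 100% viability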); conditions: 18-24 h, measured here: SKBR3 viability, ATP luminescence, at 10 µM
[2] = target: Receptor tyrosine-protein kinase erbB-2 (Homo sapiens) (UniProt P04626); experiment: as above; conditions: 18-24 h, at 10 µM, stronger effect = lower value
[3] = SK-BR-3 cell growth inhibitors, pilot screen, 24 h, human (AID 572;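 active means viability at or below 10% of carrier control in both of two separate runs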;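 further: compound exposure lasted between 18 and 24 h rather than exactly 24 h; 100% = carrier-treated control wells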); conditions: SK-BR-3 viability, CellTiter-Glo luminescence, at 10 µM, stronger effect = lower value
[4] = HUVEC growth inhibition – cell-based, human, primary screen (AID 575;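 active means viability at or below 30% in both replicate assays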;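 further: 100% = median of untreated cell wells with 0.1% DMSO on each plate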); conditions: HUVEC proliferation, CellTiter-Glo luminescence, 72 h; at 10 µM; stronger effect = lower value
[5] = growth inhibitors of H69AR lung tumor, primary screen, human, duplicate replicates (AID 580;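 active means viability at or under a set limit in both replicates, limit being median viability minus 3 SD, cut at about 48% in these data, passing the limit was not always enough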;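 further: 100% = mean luminescence of untreated wells and 0% = no signal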); conditions: H69AR lung tumor cells viability, ATP luminescence, 72 h; at 10 µM; stronger effect = lower value
[6] = reversal of MRP1-mediated doxorubicin resistance, pilot screen, H69AR cells, doxorubicin co-treatment (AID 601;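 active means viability loss from added drug above about 55%, and viability with drug at most 40%, in both replicates, limit read from the data, passing the limit was not always enough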); conditions: CellTiter-Glo, 72 h, at 10 µM; for differential viability (reversal): stronger effect = higher value
[7] = 384-well plate pilot, post-Golgi transport modulator project, inhibition of yeast transport mutant growth (AID 636; in the data active means inhibition above about 31%); conditions: absorbance 615 nm, about 18 h, stronger effect = higher value
[8] = growth suppression of yeast trafficking mutant, preliminary HTS, modulators of trafficking downstream of Golgi apparatus project, 1536-format plate, OD 615 nm (AID 637; in the data active means inhibition above about 30%); conditions: yeast transport mutant growth, absorbance 615 nm, 18 h; stronger effect = higher value
[9] = OD615 S. cerevisiae growth inhibition, permissive medium, pilot counter-assay, permissive growth control for S. cerevisiae lifespan shortening project (AID 705;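 active means growth inhibition above 25% in both replicates, a cutoff set 3 SD above the mean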); conditions: OD615, 24 h, at 10 µM, stronger effect = higher value
[10] = Restrictive medium S. cerevisiae growth inhibition, OD615, pilot screen of yeast lifespan reduction project, restrictive growth control (AID 706;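 active means growth inhibition above a set limit, 3 SD over mean compound inhibition, in both replicates, cut at about 43% in these data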;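 further: modified DeaD lifespan yeast strain shifted to restrictive glucose medium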); conditions: OD615, 48 h, at 10 µM, stronger effect = higher value
[11] = viability gain of MRP-1-high H69AR cells under doxorubicin, pilot screen, MRP-1 activator project, CellTiter-Glo, duplicate (AID 807); conditions: H69AR viability with doxorubicin, CellTiter-Glo luminescence; at 10 µM; stronger effect = higher value;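 further: compound pretreatment 18-22 h then 72 h combined with doxorubicin; 0% = doxorubicin alone and 100% = vehicle without doxorubicin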
[12] = growth suppression of beta-catenin knockout HCT116, pilot screen, human colon tumor cells (AID 823;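 active means cell viability at or below a set limit in both duplicate runs, the limit being the all-compound median minus 4 SD, cut at about 23% in these data, passing the limit was not always enough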;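 further: 0% = wells killed by 20 µM Hyamine and 100% = untreated DMSO cell wells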); conditions: CellTiter-Glo, 60 h, at 10 µM, stronger effect = lower value
[13] = growth suppression of PTEN-deleted HCT116, pilot screen, cell-based, HCT116 clonal line, CellTiter-Glo (AID 824;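 active means viability at or below 27.92% in each of two runs, the all-compound median minus 4 SD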;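 further: 0% = 20 µM Hyamine control and 100% = vehicle cell control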); conditions: 60 h, at 10 µM, stronger effect = lower value
[14] = inhibitors of the yeast RAM network, pilot screen, dse1pr::URA3 reporter, 5-FOA selection (AID 869;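 active means inhibition over a set limit, the all-compound mean plus 3 SD, in both replicate runs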;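 further: 0% = DMSO wells with no growth and 100% = 10 µM 1-NA-PP1 with full growth; RAM network block rescues cells from 5-FOA so hits raise OD615 growth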); conditions: S. cerevisiae dse1pr::URA3 5-FOA growth, OD615, 2 d; at 10 µM; stronger effect = higher value; strain carries analog-sensitive mutant Cbk1 kinase
[15] = RAM signaling pathway blockade in yeast – S. cerevisiae, Pdr1DBD-CYC8 efflux-inhibited sensitized strain, primary screen (AID 1298;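 active means RAM network inhibition above 8.4% in each of two replicates, 3 SD over the compound average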;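 further: 0% = DMSO untreated cells without growth and 100% = 10 µM 1-NA-PP1 full growth; higher means more yeast growth rescued from 5-FOA killing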); conditions: S. cerevisiae cbk1-as DSE1-URA3 strain, 5-FOA growth OD615, 2 d; at 50 µM; stronger effect = higher value
[16] = H69AR cells + 2 uM doxorubicin, measured here: viability with 2 uM doxorubicin, stronger effect = lower value
[17] = H69AR cells, compound alone cytotoxicity

Sequence of Receptor tyrosine-protein kinase erbB-2 (Homo sapiens) (P04626 whole entry, looked up): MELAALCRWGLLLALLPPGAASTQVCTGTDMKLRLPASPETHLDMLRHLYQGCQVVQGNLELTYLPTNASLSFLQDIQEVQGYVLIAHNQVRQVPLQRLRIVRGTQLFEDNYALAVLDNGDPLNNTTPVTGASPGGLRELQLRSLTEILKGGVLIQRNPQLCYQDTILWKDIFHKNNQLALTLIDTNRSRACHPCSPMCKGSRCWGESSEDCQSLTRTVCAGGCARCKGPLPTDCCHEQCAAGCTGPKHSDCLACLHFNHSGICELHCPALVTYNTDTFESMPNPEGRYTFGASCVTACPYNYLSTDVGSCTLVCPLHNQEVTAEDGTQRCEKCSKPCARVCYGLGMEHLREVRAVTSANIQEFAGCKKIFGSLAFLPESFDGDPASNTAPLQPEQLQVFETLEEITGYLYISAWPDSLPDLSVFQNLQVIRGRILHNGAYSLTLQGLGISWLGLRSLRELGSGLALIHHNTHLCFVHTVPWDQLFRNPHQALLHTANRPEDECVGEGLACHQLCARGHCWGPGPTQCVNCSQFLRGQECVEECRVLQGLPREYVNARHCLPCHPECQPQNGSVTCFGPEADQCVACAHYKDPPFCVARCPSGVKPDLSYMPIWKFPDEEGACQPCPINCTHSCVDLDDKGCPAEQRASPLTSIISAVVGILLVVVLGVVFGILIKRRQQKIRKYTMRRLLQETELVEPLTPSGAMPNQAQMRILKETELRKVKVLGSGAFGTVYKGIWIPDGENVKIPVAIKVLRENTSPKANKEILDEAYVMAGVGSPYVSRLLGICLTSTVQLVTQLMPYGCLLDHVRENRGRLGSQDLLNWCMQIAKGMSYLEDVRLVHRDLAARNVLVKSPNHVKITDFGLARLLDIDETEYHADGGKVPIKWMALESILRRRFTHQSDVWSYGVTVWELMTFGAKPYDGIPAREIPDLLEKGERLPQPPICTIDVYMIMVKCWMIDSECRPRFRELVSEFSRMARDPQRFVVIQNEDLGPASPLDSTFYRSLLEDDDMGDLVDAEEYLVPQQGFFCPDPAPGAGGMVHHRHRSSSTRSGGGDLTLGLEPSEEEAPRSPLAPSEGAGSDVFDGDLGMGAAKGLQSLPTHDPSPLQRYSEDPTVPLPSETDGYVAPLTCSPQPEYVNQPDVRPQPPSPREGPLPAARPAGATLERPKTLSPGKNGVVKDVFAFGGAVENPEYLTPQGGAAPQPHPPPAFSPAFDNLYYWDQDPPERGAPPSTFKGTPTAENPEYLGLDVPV

Structure (SMILES) | viability [1] [%] | Her2 level [2] | viability [3] | viability [4] | viability [5] | differential viability (reversal) ([6]; H69AR cells + 2 uM doxorubicin) | viability [6, 16] [%] | viability [6, 17] [%] | inhibition [7] | inhibition [8] | growth inhibition [9] | growth inhibition [10] | viability increase [11] | viability [12] | viability [13] | inhibition [14] | RAM network inhibition [15]
CC1Cc2nc(SCC(=O)N3CCCc4ccccc43)n(C)c(=O)c2S1 (stereo not given) | 97 | 91% (inactive) | 97% (inactive) | 84.8% (inactive) | 72% (inactive) | 20.9% (inactive) | 51.2 | 72 | -4.27% (inactive) | 0.33% (inactive) | -5.25% (inactive) | -9.97% (inactive) | -3.51% (inactive) | 76.1% (inactive) | 73.4% (inactive) | 3.17% (inactive) | 6.46% (inactive)
CC(=O)Nc1ccc(S(=O)(=O)N2CCN(C(=O)CCC3CCCC3)CC2)cc1 | 84 | 98.5% (inactive) | 84% (inactive) | 99% (inactive) | 92.9% (inactive) | -9.75% (inactive) | 103 | 92.9 | -1.2% (inactive) | -4.35% (inactive) | 0.295% (inactive) | -1.04% (inactive) | -2.79% (inactive) | 78.7% (inactive) | 81.8% (inactive) | 0.505% (inactive) | 2.16% (inactive)
COc1cccc(-c2nnc(NC(=O)c3ccccc3Br)o2)c1 | 87 | 85.5% (inactive) | 87% (inactive) | 71.6% (inactive) | 67% (inactive) | -22.2% (inactive) | 89.2 | 67 | -5.87% (inactive) | 1.33% (inactive) | -13.4% (inactive) | 13.6% (inactive) | -5.12% (inactive) | 71.7% (inactive) | 73.2% (inactive) | 1.46% (inactive) | -2.32% (inactive)
NC(=O)c1cccc2c1C(=O)N(C1CCCCC1)C2 | 109 | 99.5% (inactive) | 109% (inactive) | 76% (inactive) | 88.9% (inactive) | -2.49% (inactive) | 91.4 | 88.9 | -0.77% (inactive) | -1.33% (inactive) | -7.48% (inactive) | -4.63% (inactive) | -0.58% (inactive) | 101% (inactive) | 95.3% (inactive) | 0.59% (inactive) | 3.36% (inactive)
COc1cccc(NC(=O)c2nnn(Cc3ccc(Br)cc3F)c2N)c1 | 98 | 89% (inactive) | 98% (inactive) | 59.4% (inactive) | 72% (inactive) | 2.77% (inactive) | 69.2 | 72 | -3.33% (inactive) | 2.46% (inactive) | -7.21% (inactive) | -5.7% (inactive) | -0.51% (inactive) | 94.5% (inactive) | 95.7% (inactive) | 1.61% (inactive) | 5.85% (inactive)
COc1ccccc1NC(=O)C1(C)Cc2ccccc2C(=O)O1 (stereo not given) | 106 | 108% (inactive) | 106% (inactive) | 102% (inactive) | 91.7% (inactive) | 2.89% (inactive) | 88.8 | 91.7 | -2.82% (inactive) | 0.67% (inactive) | -6.73% (inactive) | 5.93% (inactive) | -0.93% (inactive) | 107% (inactive) | 99.8% (inactive) | 1.77% (inactive) | 5.4% (inactive)
CCOC(=O)c1c(C)n(C)c2c(C)cc(O)c(OC(C)=O)c12 | 93 | 83.5% (inactive) | 93% (inactive) | 103% (inactive) | 101% (inactive) | 13.4% (inactive) | 87.3 | 101 | -3.9% (inactive) | 0.5% (inactive) | -11.9% (inactive) | -6.75% (inactive) | -5.24% (inactive) | 78.5% (inactive) | 86.8% (inactive) | 1.42% (inactive) | 1.23% (inactive)
CCOc1ccc(N2C(=O)CC(N3CC(C)OC(C)C3)C2=O)cc1 (stereo not given) | 97 | 93% (inactive) | 97% (inactive) | 100% (inactive) | 89.2% (inactive) | -2.21% (inactive) | 91.4 | 89.2 | -3.72% (inactive) | 1.33% (inactive) | -17.2% (inactive) | -10.4% (inactive) | -1.01% (inactive) | 105% (inactive) | 98.8% (inactive) | 1.47% (inactive) | 2.33% (inactive)
CCOC(=O)c1ccc(NCc2nc3ccccc3[nH]2)cc1 | 88.5 | 97% (inactive) | 88.5% (inactive) | 86% (inactive) | 105% (inactive) | 15.1% (inactive) | 89.7 | 105 | 0.93% (inactive) | -2.62% (inactive) | -1.66% (inactive) | -8.54% (inactive) | -5.9% (inactive) | 86.8% (inactive) | 76.8% (inactive) | 1.83% (inactive) | 2.11% (inactive)
COc1ccc(-c2nnc(SCC(=O)N3CCOCC3)o2)cc1OC | 91 | 96% (inactive) | 91% (inactive) | 89.4% (inactive) | 96.1% (inactive) | 3.41% (inactive) | 92.7 | 96.1 | -1.2% (inactive) | -6.89% (inactive) | 1.14% (inactive) | -3.02% (inactive) | -1.32% (inactive) | 103% (inactive) | 110% (inactive) | 1.16% (inactive) | 1.27% (inactive)
